Screening data from PubChem.
A selection: hits, their analogues and other compounds. The true share with any hit is near 5.4%.
A3A deaminase: inhibitors of human APOBEC3A DNA deaminase; P31941; recombinant A3A, FAM/TAMRA ssDNA deamination fluorescence; inhibition, % at 20 µM; 330,000 tested, 0.41% active; AID 493011;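 active = at least 40% inhibition at 20 µM here, with at most 30% in a related deaminase screen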;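 note: plate controls were A3A with DMSO for no effect and wells lacking A3A enzyme for full effect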
PHOSPHO1 block: blocks human PHOSPHO1 phosphatase activity. Q8TCT1. inhibition, % at 13.3 µM. 290,000 tested, 1.1% active. recombinant PHOSPHO1, absorbance phosphatase assay. AID 1565; in the data active = inhibition above about 60%
ALR inh: inhibitors of human sulfhydryl oxidase ALR. P55789. purified ALR, DTT oxidation, H2O2 HRP-luminol luminescence. inhibition, % (test concentration not listed). 290,000 tested, 3.8% active. AID 485317;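 active = mean replicate inhibition above about 79%, with every replicate also reaching it, limit read from the data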
Target sequence (P55789 whole entry, looked up): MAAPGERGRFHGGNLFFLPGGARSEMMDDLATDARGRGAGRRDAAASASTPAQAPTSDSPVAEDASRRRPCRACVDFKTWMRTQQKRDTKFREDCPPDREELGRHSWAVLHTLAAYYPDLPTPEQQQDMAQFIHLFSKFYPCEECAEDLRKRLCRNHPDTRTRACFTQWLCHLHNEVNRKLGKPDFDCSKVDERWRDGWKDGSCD
A3G deaminase: inhibitors of human APOBEC3G DNA deaminase; Q9HC16; recombinant A3G, ssDNA deamination FAM/TAMRA fluorescence; inhibition, % at 20 µM; 330,000 tested, 0.28% active; AID 493012;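 active = inhibition of at least 40% at 20 µM, with no more than 30% in the related APOBEC3A deaminase screen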;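 note: plate controls were DMSO wells with A3G for no effect and wells lacking A3G enzyme for full effect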
Target sequence (Q9HC16 whole entry, looked up): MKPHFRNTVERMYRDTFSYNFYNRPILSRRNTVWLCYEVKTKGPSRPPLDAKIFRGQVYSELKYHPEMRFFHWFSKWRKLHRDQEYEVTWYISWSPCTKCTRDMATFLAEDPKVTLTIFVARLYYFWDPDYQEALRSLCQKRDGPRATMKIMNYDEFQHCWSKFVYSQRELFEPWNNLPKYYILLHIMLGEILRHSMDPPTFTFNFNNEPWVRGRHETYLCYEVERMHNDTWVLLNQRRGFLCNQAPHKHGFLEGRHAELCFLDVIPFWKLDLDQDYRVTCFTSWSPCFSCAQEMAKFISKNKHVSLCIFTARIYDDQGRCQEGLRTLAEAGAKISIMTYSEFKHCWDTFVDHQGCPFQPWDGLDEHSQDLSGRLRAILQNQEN
rCAG RNA binder: molecules binding r(CAG) RNA repeats. r(CAG) RNA repeat, TO-PRO-1 dye displacement fluorescence. inhibition, % at 3 µM. 370,000 tested, 1.3% active;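 active = inhibition above the plate cutoff, the mean of all test compounds on that plate plus 3 SD, cut at about 35% in these data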;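 note: 0% = DMSO alone and 100% = 100 µM mitoxantrone as full dye displacement; higher means more dye released from RNA so lower well fluorescence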
aDG glyco act: increases alpha dystroglycan glycosylation; AID 624168; activation, % at 10 µM; Pro5-aDG cells, alpha-DG glycosylation AlphaScreen (IIH6); 0% Pro5, 100% B10-LARGE cell signal; 360,000 tested, 0.22% active;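 active = activation of at least 8% versus controls, or a plate z-score of at least 8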;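 note: Pro5 are CHO cells carrying HIG-tagged alpha-DG that lacks glycosylation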
Numbers without * were called inactive; x = no result given.

SMILES | A3A deaminase | PHOSPHO1 block | ALR inh | A3G deaminase | rCAG RNA binder | aDG glyco act
O=C1C(=O)N(c2nccs2)C(c2ccccc2F)/C1=C(\O)c1ccc2c(c1)OCCO2 (centres undefined) | -4 | 7 | 98* | -6 | 19 | 0
CCC(NS(=O)(=O)c1ccc(C)cc1)C(=O)N1CCN(c2ccccn2)CC1 (centres undefined) | 1 | 0 | 1 | 1 | 3 | 0
Cc1cc(OC(C)CCN2CCC(C(O)(c3ccccc3)c3ccccc3)CC2)ccc1Br (centres undefined) | x | x | x | x | 6 | x
O=C(O)CNC(=O)CC1S/C(=N/N=C2/NC(=O)CS2)NC1=O (centres undefined) | -3 | -86 | 90* | 0 | 2 | 0
O=C(c1cccc(F)c1)N1CCC(c2nc3ccccc3s2)CC1 | -3 | -5 | 100* | 2 | -4 | 0
Cc1ccc(C2C(C#N)=C(N)Oc3cc(N)ccc32)cc1 (centres undefined) | -1 | -1 | 96* | 0 | 21 | 0
Cc1ccccc1CN1CCCCC(NC(=O)Nc2cccc(F)c2)C1=O (centres undefined) | x | x | x | x | 5 | x
Cc1ccccc1C(=O)NC1CCN(C(=O)N(c2ccccc2)c2ccccc2)CC1 | -2 | 1 | 86* | -6 | -11 | 0
COc1cc(-c2nc3cnccn3c2Nc2c(C)cccc2C)ccc1O | -4 | -20 | 98* | -7 | -2 | 0
Cc1ccc(-n2c(SCC(=O)Nc3ccc(Oc4ccccc4)cc3)nnc2-c2ccco2)cc1 | x | x | x | x | 9 | x
S=c1[nH]nc(-c2n[nH]c3c2CCC3)n1/N=C/C=C/c1ccco1 | 59 | -36 | 97* | 51 | 9 | 0
Cc1ccc(C)c(OCC(=O)Nc2cc(C(=O)O)cc(C(=O)O)c2)c1 | 0 | 54 | -1 | -8 | 2 | 0
CC(C)(C)n1nc(C2CC2)c(Br)c1NC(=O)c1ccc(Cl)cc1 | x | x | x | x | 1 | x
CC1(N=Cc2cc(Cl)ccc2O)COP(=O)(Nc2ccccc2)OC1 (centres undefined) | x | x | x | x | 1 | 0
CCCCc1cccc2[nH]cc(C)c12 | x | x | x | x | 6 | x
CCN(CC)c1ccc(/C=N/NC(=S)NCc2ccccc2)cc1 | -1 | 18 | 14 | -2 | 8 | 0
CC(=O)N1CCN=C1SCc1c(F)cccc1Cl | 2 | -2 | 98* | 0 | 3 | 0
O=C(CCN1CCN(c2ccccc2)CC1)NNC(=O)c1cccc2ccccc12 | -1 | 7 | 99* | -7 | 0 | 0
Cc1cc(Br)c2c(c1)[C@](O)(c1cn(C)c3ccccc13)C(=O)N2C | x | x | x | x | 1 | 0
CCOc1ccc(-n2c(COc3ccc(C)cc3)nnc2SCC(=O)Nc2ccc(F)c(F)c2)cc1 | x | x | x | x | 7 | x
N#Cc1c(N2C(=O)Nc3ccccc3N2O)sc2c1CCCC2 | 2 | -7 | 24 | -1 | 12 | 0
CCC(C)CN1C(=O)CSCC1(C)C(=O)NC(C)C (centres undefined) | x | x | x | x | 2 | 0
COCCCNC(=O)C[C@@H]1C(=O)N2CCCC3=C2[C@@]1(C(=O)OC)CCCC3 | x | x | x | x | 0 | x
CCCN1CCc2nc(SCC(=O)Nc3ccc(C)c(Cl)c3)[nH]c(=O)c2C1 | -1 | 25 | 98* | -6 | 15 | 0
CC(=O)NC(C)C(=O)N1CCCC1C(=O)N1CCCC1C(=O)NC(C)C(=O)NC1C(=O)NC(CC(C)C)C(=O)NC2CCCCNC(=O)CCC(C(=O)NC(Cc3ccc(O)cc3)C(=O)O)NC(=O)C3CCC(=O)OCC(NC(=O)C4CCCN4C(=O)C(Cc4c[nH]c5ccccc45)NC2=O)C(=O)NC(CC(=O)OC1C)C(=O)NC(Cc1c[nH]c2ccccc12)C(=O)N3 (centres undefined) | x | x | x | x | 18 | x
SMILES | A3A deaminase | PHOSPHO1 block | ALR inh | A3G deaminase | rCAG RNA binder | aDG glyco act
O=C(CSCC(=O)OCn1nnc2ccccc2c1=O)Nc1ccc(Cl)cc1 | -5 | 36 | 98* | -3 | 4 | 0
Cn1cnnc1SCc1ccc(-c2ccc(Br)cc2)o1 | -6 | 85* | 43 | -4 | 6 | 0
COc1cc(NC(=O)[C@@H](Cc2ccccc2)NC(=O)[C@H]2O[C@@H](n3ccc(=O)[nH]c3=O)[C@H](O)[C@@H]2O)cc(OC)c1OC | x | x | x | x | 1 | x
CC(=O)Nc1cccc(Nc2nc(-c3ccccc3F)nc3ccccc23)c1 | -4 | -28 | 98* | -3 | 7 | 0
C#CCOCCOCCOCCNc1nc(N2CCN(C(=O)Cn3cc(CC(C)O)nn3)CC2)nc(N2CCN(C(=O)[C@H]([C@@H](C)CC)n3cc(CCCCN)nn3)CC2)n1 (some centres undefined) | x | x | x | x | -7 | 0
CC1=C/C(=N\N=C2\NC(=O)C(CC(=O)Nc3ccccc3)S2)CC(C)(C)C1 (centres undefined) | 1 | 48 | 2 | 6 | 8 | 0
COc1ccc(NS(=O)(=O)c2cccc(NC(=O)c3ccc(Cl)nc3)c2)cc1 | -4 | 38 | -8 | -5 | 6 | 8.5*
Fc1ccc(-c2ccc3c(n2)CCCN3Cc2ccccc2C(F)(F)F)cc1 | x | x | x | x | 4 | x
CCOC(=O)N1CCN(C(=O)C[C@H]2C[C@@]3(C(=O)OC)C(=C[C@H](COCc4ccccc4)O[C@@H]3C)N(Cc3ccccc3)C2=O)CC1 | x | x | x | x | 2 | x
CC(=Cc1ccccc1)C=C1SC(=S)N(CCCC(=O)Nc2ccc(C(=O)O)cc2)C1=O | x | x | x | x | 25 | 0
O=C(Nc1ccc(Cl)cc1)OC1CCC12CCC(c1ccccc1)CC2 (centres undefined) | x | x | x | x | 2 | x
CN(C)c1ccc(/C=C/c2nc3ccccc3c(=O)n2-c2ccc(C(=O)O)cc2)cc1 | -40 | 16 | 99* | -94 | -75 | 0
Nc1nnc(SCC(=O)c2ccc3ccccc3c2)s1 | -3 | 75* | -31 | -1 | 7 | x
Cc1cc(N)ccc1-c1cc2ccccc2oc1=O | -1 | 29 | 99* | -1 | 0 | 0
CC(=O)Nc1ccc(SCC(=O)Nc2cc(C(C)(C)C)nn2-c2ccccc2)cc1 | -2 | -4 | 89* | 0 | -5 | 0
COc1cc(CNn2cn[nH]c2=S)cc(Cl)c1OCc1ccc(F)cc1 | 2 | -12 | 97* | -7 | 17 | 0
O=C(CNc1ccc2ccccc2c1)NNC1=NCCC1 | 0 | -18 | 84* | -1 | -1 | 0
CCCCc1c(O)nc(SCC(=O)Nc2ccc3c(c2)CCC3)[nH]c1=O | -4 | 43 | 99* | -3 | 7 | 0
Cc1nc2ccccc2c(=O)n1NC(=O)COc1ccccc1 | -6 | -13 | -5 | -5 | 1 | 0
COc1ccc(Cc2nnc(NS(=O)(=O)c3ccccc3)s2)cc1 | 2 | 24 | 28 | -7 | 24 | 0
COc1ccc(C(=O)NCc2nnc(SCC(=O)Nc3nnc(C)s3)o2)cc1 | 0 | -22 | 99* | 3 | 2 | 0
CCCc1cc(=O)[nH]c(SCc2nc3ccc([N+](=O)[O-])cc3[nH]2)n1 | 0 | -19 | 99* | -2 | 12 | 0
COc1ccc(CC(N)c2csc(NC(=O)Nc3ccc(OC)cc3)n2)cc1 (centres undefined) | x | x | x | x | 34 | 6
CC1(O)CC(C)(C)C(C#N)C(=O)N1 (centres undefined) | x | x | x | x | 1 | 0
CCOc1ccc(NCc2cccn2-c2nnc(N3CCC(C(=O)NCCCN4CCCCC4)CC3)s2)cc1 | -7 | 48 | 99* | -8 | -4 | 0
CCCCOc1cccc(NC(=O)CSc2nccn2C)c1 | 1 | 4 | 99* | 0 | -5 | 0
Cc1onc(-c2ccccc2)c1C(=O)N/N=C/c1ccco1 | 4 | 30 | 3 | 1 | 2 | 0
Cc1ccc(NC(=O)CSc2nc(-c3ccco3)nc3cc(=O)[nH]n23)c(Cl)c1 | 9 | 12 | 99* | 2 | 26 | 0
C[C@H](c1ccccc1)N1C[C@@H](COCc2ccccc2)Oc2cccc(N3CCCCC3)c2S1(=O)=O | x | x | x | x | 5 | x
